Data published in the OligoGym collection.

Each sequence was assayed against NDE1 (assay: pooled miR-30 sensor sort-seq; sequence = guide strand). Conditions: shRNA.
Further: reference of the scale not given here.

Row | Sequence | sensor-assay potency score (higher = more potent)
1 | TTCAGCTTCATATTCTCGGCTT | 0.137
2 | TCTCTGAACAGATTCCAGGAGA | -0.696
3 | TCTGTTTGTAGGTCATCGCCAG | -0.347
4 | TTCTCGGAGTTCCTCTTGCGTA | -1.4
5 | TCTTCGAGAGACATGATCGTGG | -0.394
6 | TTGCTTGCTCCAGCTCTCTGAT | -1.21
7 | TTCAATTTGTTGCAGCTGCGTC | -0.561
8 | TTAAACTTGAGCTGGGTCCTCG | -0.477
9 | TTGATTTGGACAACCAGCGGCA | -0.226
10 | TTTGCTTGCTCCAGCTCTCTGA | -0.321
11 | TTTTCGGACAGGAGGTCTCTGT | -0.635

The sequences below were run against NDUFA7 in the same assay as above. Conditions: shRNA.

Row | Sequence | sensor-assay potency score (higher = more potent)
12 | TCTCAGTGGCAGCTACAGCAGA | -0.927
13 | AGGAGCTGGAGTCACCGCCTTC | -1.6
14 | ATTGTTGGAGAGCTTGTGGCTA | -0.402
15 | TTCGCTTGGAGATCTCCTGGTA | 0.453
16 | TTGTGGCTAGGACCCACAGGGA | -1.83
17 | TCGCTTGGAGATCTCCTGGTAG | -0.223
18 | TCTCCTGGTAGCGTAGCTGCAG | -1.09
19 | TACAGCAGAGCTCTCTGCTGGC | -0.355
20 | AATTAGGTCACATTCTCCCTGG | -0.0171
21 | TTGTTGGAGAGCTTGTGGCTAG | -0.163
22 | TAGCGTAGCTGCAGCTTCCCCT | -0.864
23 | TAAAACTAGAAGTGATACCTGA | 0.222

What follows are sequences tested against NDUFA9 in the same assay as above. Conditions: shRNA.

Row | Sequence | sensor-assay potency score (higher = more potent)
24 | TGTGTTGTACTACTCGTCGGAT | -0.517
25 | TATAGGACCAAACCGATGCATA | -1.43
26 | TTGATGACCACATTGCTGTGTT | 0.542
27 | TTTAACTGTCTTCCAGCCCAAG | -1.24
28 | TTCAACTCCAGCTTCCTTGGAC | 0.368
29 | TACTTTCTCTCCAACAGCCTTA | 0.0635
30 | TAGAATCTTTATCTCTCGCGTC | -0.0518
31 | TTATTTCAAAGACTCTTGCTAC | -0.0759
32 | TTGCTGTGTTGTACTACTCGTC | -0.266
33 | TGACTGAGGAACGTCCACCTTT | -0.755
34 | TTAAGGAATCTATCCTCTCTTC | -0.535
35 | TTAACTGCATTAACAATTCCTT | -0.73

The sequences below were run against NDUFAB1 in the same assay as above. Conditions: shRNA.

Row | Sequence | sensor-assay potency score (higher = more potent)
36 | TTTACTGAAAGCTTCTCTGGGT | 0.584
37 | TGTAACTCTACCAGGAACCTGC | 0.262
38 | ACAACTGTGTAACTCTACCAGG | -1.08
